The target of assay [1] is Lysosomal acid glucosylceramidase (Homo sapiens) (UniProt P04062). The assay can be described thus: Glucocerebrosidase-p2 (AID 348; in the data active = potency below about 10 µM; also: potency is read from the fitted curve at half-maximal effect). As to conditions: purified GBA, blue fluorogenic substrate, 40 min. The gist of the method:
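Compounds titrated from 0.6 nM upwards against 0.2 nM enzyme in pH 5.9 citric acid/KH2PO4, taurocholate, tween-20; blue fluorogenic substrate 80 uM, 40 min room temperature, stopped and read Ex 365/Em 440 for AC50.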

The nature of assay [2]: AP1 Signaling Pathway (AID 357).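 Also: ME-180 reporter cells stimulated with EGF at its EC50 level; % is scaled to controls: 0 for no effect and ±100 for the full control effect.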 The settings on record: ME-180 AP-1-bla reporter, EGF-induced, beta-lactamase ratio, 5 h; at 7.69 µM (top of the series) unless noted. The method, boiled down: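 Beta-lactamase reporter under AP-1 response element, ME-180 background. Stimulus: EC50 EGF. Compound exposure 5 h, 37 °C. Detection: CCF4, 2.5 h RT, 460/530 nm. Values: AC50 from titration.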

Assay [3] is described as follows: NFAT Signaling Pathway (AID 444).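 Also: carbachol stimulus at about its EC50 of 1 µM final; % is scaled to controls: 0 for no effect and ±100 for the full control effect.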 As to conditions: Jurkat NFAT-bla M1, carbachol, beta-lactamase ratio, 5 h; at 7.69 µM (top of the series) unless noted. The gist of the method: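 Jurkat cells carrying an NFAT-driven β-lactamase reporter and co-transfected muscarinic M1 receptor were treated with compound plus carbachol (1 uM final, an EC50 level) for 5 h at 37 °C. CCF4 loading followed for 1 h at RT; 460/530 nm ratio gave %activity.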

Assay [4] in a line: Stat Signaling Pathway (AID 446).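 Also: ME-180 cervical cancer cells given 40 pM IL-6 alongside compound; SIE-controlled beta-lactamase reporter measured as 460/530 nm FRET emission ratio; % is scaled to controls: 0 for no effect and ±100 for the full control effect.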 The settings on record: ME-180 SIE beta-lactamase reporter, IL-6 stimulated, 5 h; at 7.69 µM (top of the series) unless noted. The method, boiled down: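 ME-180 cells carrying a SIE-driven beta-lactamase reporter are stimulated with 40 pM IL-6 for 5 h at 37C in the presence of compound. The 460/530 nm FRET substrate ratio is read after 2.5 h at RT. Data are normalised to 300 pM IL-6 and to 125 nM JAK inhibitor controls.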

For assay [5], the target named is Glucocorticoid receptor (Homo sapiens) (UniProt P04150). The assay can be described thus: GR-GFP Redistribution (AID 450;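 active = compounds whose dose series gives a full or clear partial fitted curve of increased nuclear translocation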; also: potency is read from the fitted curve at half-maximal effect). As to conditions: U2OS GR-GFP nuclear translocation, laser cytometry, 2 h.
The target is the same in assay [6]. The assay can be described thus: GR-EFC Redistribution (AID 451; calls by dose curve; also: potency is read from the fitted curve at half-maximal effect). The settings on record: CHO-K1 GR-EFC translocation, beta-gal luminescence, 2 h. The gist of the method: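 CHO-K1 cells stably expressing nuclear-localized β-gal enzyme acceptor and GR fused C-terminally to the enzyme donor fragment; ligand-driven nuclear translocation restores β-gal by complementation. Compounds titrated up to 46 uM final, 2 h at 37 °C; luminescence read.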

For assay [7], the target named is Mitogen-activated protein kinase 10 (Mus musculus) (UniProt Q61831). The assay can be described thus: JNK3 AlphaScreen Assay (AID 530).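 Also: kinase came from lysate of stimulated human HepG2 cells; signal reports phosphorylation of biotinylated GST-cJun 1-79 at Ser73 with 10 µM ATP; % is scaled to controls: 0 for no effect and ±100 for the full control effect.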 The settings on record: JNK3 lysate, c-Jun phosphorylation; series mostly up to 57.1 µM. The gist of the method: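 Inhibitors reduce antibody binding to phosphorylated biotin-cJun, lowering AlphaScreen luminescence. Lysates from HepG2 cells pre-activated by IL-1beta plus TNF-alpha supplied JNK3; compounds were titrated.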
On the technique in general: Bead proximity is the source of the signal in Alpha formats.

Assay [8] deals with 3',5'-cyclic-AMP phosphodiesterase 4B (Homo sapiens) (UniProt Q07343). Kind of assay: qHTS Assay for Inhibitors of PDE-IV (AID 607; active = well fitted activation curve with a large enough effect in the main read-out, with a control signal flat, not every such curve was filed as active; also: % of control where 0% means no effect). As to conditions: HEK293 ACTOne CNG channel cells, membrane potential fluorescence; series mostly up to 22.9 µM. The method, boiled down:
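HEK293 ACTOne cells with CNG channel (1000/well), endogenous PDE4; membrane potential dye, compounds up to 22.9 uM final. Fluorescence Ex 535/Em 590; RO 20-1724 (100 uM final) as reference.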
Background: In qHTS, concentration-response curves come from the screen itself.

A short description of assay [9]: Primary qHTS for small molecule stabilizers of the endoplasmic reticulum resident proteome: Secreted ER Calcium Modulated Protein (SERCaMP) assay (AID 1508630; active = well fitted curve in the direction sought with a large enough effect; an effect the other way counts as inactive or inconclusive; also: % is scaled to controls: 0 for no effect and ±100 for the full control effect). The settings on record: SH-SY5Y GLuc-SERCaMP (Gaussia luciferase released on ER calcium loss) secretion, thapsigargin, luminescence; series mostly up to 38.4 µM. The method, boiled down:
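GLuc-SERCaMP-expressing SH-SY5Y cells, pretreated 16 h with compound, are challenged with thapsigargin to empty ER calcium stores; after 4 h, coelenterazine is added directly to the medium and luminescence is imaged.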

Assay [10] concerns the target Cytochrome P450 3A4 (Homo sapiens) (UniProt P08684). The assay can be described thus: qHTS Assay for Activators of Cytochrome P450 3A4 (AID 885; active = well fitted curve in the direction sought with a large enough effect; an effect the other way counts as inactive or inconclusive; also: nearly all actives have a fitted effect of over 65% in size). As to conditions: recombinant CYP3A4, Luciferin-PPXE luminescence, 60 min; series mostly up to 57.1 µM. The method, boiled down:
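Human CYP3A4 (20 nM) with Luciferin-PPXE at 25 uM (its KM) in 200 mM KPO4; 10 min compound preincubation, then NADPH regeneration and 60 min reaction at RT. Luciferin read by luminescence; normalized to 57 uM ketoconazole full inhibition.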

Assay [11] shares this target. The assay can be described thus: qHTS Assay for Inhibitors and Substrates of Cytochrome P450 3A4 (AID 884; active = well fitted curve in the direction sought with a large enough effect; an effect the other way counts as inactive or inconclusive; also: potency is read from the fitted curve at half-maximal effect; nearly all actives have a fitted effect of over 50% in size). As to conditions: recombinant CYP3A4, Luciferin-PPXE luminescence; series mostly up to 57.1 µM. The method, boiled down:
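20 nM human CYP3A4 with 25 uM Luciferin-PPXE (at KM) in 200 mM KPO4, preincubated 10 min with compound; NADPH regeneration started a 60 min RT reaction. Luciferin detected by luminescence, normalized to 57 uM ketoconazole as full inhibition.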

Values without a mark were called inactive. Results filed as inconclusive are left out. Calls of active or inactive are those of the source. Unless noted, calls follow the shape of the dose curve; as a rule, active = well fitted curve in either direction with a large enough effect (not every such curve was filed as active); inconclusive = small, poorly fitted or top-dose-only effect, or another doubt; inactive = flat fitted curve, though single readings scatter. Some results are limits rather than exact numbers.

Sequence of 3',5'-cyclic-AMP phosphodiesterase 4B (Homo sapiens) (Q07343 whole entry, looked up): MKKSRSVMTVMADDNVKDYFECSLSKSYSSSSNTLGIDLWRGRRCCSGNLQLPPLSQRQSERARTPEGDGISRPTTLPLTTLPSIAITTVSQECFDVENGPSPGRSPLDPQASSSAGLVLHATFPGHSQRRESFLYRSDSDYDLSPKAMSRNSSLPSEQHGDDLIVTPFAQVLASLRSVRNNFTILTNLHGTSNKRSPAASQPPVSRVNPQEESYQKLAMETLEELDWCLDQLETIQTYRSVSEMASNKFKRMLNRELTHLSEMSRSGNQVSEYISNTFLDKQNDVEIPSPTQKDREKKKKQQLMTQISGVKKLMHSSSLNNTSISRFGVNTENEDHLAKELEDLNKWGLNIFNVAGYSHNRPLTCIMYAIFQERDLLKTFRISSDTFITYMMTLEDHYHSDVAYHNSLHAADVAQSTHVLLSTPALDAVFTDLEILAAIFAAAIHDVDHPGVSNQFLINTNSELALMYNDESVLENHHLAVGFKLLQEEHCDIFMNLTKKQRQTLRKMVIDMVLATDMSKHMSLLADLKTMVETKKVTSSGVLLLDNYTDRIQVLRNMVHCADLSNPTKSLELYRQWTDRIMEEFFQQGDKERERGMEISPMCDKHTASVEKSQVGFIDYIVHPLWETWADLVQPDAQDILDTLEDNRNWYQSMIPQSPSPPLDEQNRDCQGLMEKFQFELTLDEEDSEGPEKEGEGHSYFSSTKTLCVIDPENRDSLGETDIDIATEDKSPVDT
Sequence of Cytochrome P450 3A4 (Homo sapiens) (P08684 whole entry, looked up): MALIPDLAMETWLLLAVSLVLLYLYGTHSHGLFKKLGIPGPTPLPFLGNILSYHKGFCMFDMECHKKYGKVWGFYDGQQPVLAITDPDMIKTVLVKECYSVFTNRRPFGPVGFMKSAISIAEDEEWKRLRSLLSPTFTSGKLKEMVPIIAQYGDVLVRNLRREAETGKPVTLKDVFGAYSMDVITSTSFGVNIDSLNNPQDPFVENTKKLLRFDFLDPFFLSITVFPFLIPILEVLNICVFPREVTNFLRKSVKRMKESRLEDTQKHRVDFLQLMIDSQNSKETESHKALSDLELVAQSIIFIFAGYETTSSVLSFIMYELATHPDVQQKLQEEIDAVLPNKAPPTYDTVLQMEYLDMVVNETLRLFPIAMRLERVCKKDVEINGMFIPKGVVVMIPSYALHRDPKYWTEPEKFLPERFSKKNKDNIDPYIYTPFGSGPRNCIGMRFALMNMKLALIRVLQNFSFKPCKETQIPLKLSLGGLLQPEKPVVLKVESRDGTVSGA
Sequence of Lysosomal acid glucosylceramidase (Homo sapiens) (P04062 whole entry, looked up): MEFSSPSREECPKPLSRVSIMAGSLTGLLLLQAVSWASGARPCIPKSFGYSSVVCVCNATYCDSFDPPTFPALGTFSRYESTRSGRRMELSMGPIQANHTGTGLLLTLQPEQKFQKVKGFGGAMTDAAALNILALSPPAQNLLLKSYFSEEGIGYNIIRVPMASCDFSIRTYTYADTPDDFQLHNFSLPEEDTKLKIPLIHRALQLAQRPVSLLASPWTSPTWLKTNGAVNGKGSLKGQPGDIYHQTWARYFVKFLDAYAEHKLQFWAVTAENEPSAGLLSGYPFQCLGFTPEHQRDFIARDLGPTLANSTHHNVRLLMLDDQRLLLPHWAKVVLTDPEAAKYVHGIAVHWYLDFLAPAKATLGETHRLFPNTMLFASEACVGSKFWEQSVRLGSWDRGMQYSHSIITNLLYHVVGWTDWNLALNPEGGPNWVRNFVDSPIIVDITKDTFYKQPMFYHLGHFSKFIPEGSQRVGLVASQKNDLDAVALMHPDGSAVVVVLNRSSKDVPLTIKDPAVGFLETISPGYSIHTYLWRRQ
Sequence of Glucocorticoid receptor (Homo sapiens) (P04150 whole entry, looked up, the tested form may be a part): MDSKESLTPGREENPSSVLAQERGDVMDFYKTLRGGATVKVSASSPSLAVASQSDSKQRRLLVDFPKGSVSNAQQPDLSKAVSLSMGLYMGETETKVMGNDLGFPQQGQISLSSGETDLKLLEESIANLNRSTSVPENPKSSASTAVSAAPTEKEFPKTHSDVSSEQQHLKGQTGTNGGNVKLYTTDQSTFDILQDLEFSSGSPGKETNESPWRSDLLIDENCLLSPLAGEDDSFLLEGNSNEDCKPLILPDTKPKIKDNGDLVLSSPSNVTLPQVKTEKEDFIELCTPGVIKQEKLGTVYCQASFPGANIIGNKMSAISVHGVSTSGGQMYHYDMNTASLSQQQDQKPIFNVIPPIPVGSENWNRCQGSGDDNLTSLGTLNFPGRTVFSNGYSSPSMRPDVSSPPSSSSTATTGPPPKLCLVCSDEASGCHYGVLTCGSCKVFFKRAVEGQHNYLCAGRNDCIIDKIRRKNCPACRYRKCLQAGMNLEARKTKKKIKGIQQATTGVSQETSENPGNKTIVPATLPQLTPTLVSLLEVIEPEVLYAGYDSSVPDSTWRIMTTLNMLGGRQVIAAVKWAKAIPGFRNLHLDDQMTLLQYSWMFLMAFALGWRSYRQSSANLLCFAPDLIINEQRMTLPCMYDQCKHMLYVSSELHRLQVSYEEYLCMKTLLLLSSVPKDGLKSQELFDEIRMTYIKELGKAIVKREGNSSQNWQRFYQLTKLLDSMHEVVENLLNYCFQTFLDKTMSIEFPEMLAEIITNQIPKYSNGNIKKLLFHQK

As to `Cn1c(=O)c(-c2cc(F)cc(F)c2)nc2cnc(Oc3cccc(Cl)c3)nc21`, the Potency in [1] was more than 11.4 µM; in assay [5] it was more than 9.22 µM; in assay [6] it was more than 46 µM. The values for the activity change, negative = inhibition in assay [2] and in [3] were -16% and -4.07%, respectively. In addition, in assay [4], the activity, negative = inhibition is 7.63%. In addition, the Potency result in assay [7] and in [8] was “inactive” throughout. The outcome in assay [9] was inactive.
As for `O=c1c(-c2ccc(F)cc2)nc2cnc(Nc3ccccc3)nc2n1C1CC1`, the Potency in assay [1] is more than 11.4 µM; in assay [5], more than 9.22 µM; in assay [6] it was more than 46 µM. Further, the activity change, negative = inhibition was -14% in assay [2] and -2.3% in assay [3]. Further, in assay [4], the activity, negative = inhibition was -3.65%. Also, the Potency entry in [7] and in assay [8] was “inactive” throughout. The result in [9] was inactive.
As to `COCCn1c(=O)cnc2cnc(OCc3ccccc3)nc21`, the Potency in [1] was more than 11.4 µM; in [5], more than 9.22 µM; in assay [6], more than 46 µM. Also, the activity change, negative = inhibition in assay [2] is -3.32%; in assay [3] it was -3.92%. The activity, negative = inhibition in assay [4] is 3.06%. Besides, the Potency result in assay [7], in assay [8] and in [10] was “inactive” in each case. Besides, the outcome in [9] was inactive.
With `COc1ccc(-c2nc3cnc(OC)nc3n(Cc3cccc(OC)c3)c2=O)cc1`, the Potency was more than 11.4 µM in assay [1], more than 9.22 µM in assay [5], more than 46 µM in [6] and 2.51 µM (active) in [11]. The activity change, negative = inhibition in assay [2] is -4%; in assay [3] it was -10.2%. Further, the activity, negative = inhibition in assay [4] was 27.2%. In addition, the Potency entry in [7] and in [10] was “inactive” each time. Moreover, in assay [9], the outcome was inactive.
In the case of `COc1ncc2nc(C)c(=O)n(C[C@H]3CCCO3)c2n1`, the Potency in assay [1] was more than 11.4 µM; in [5] it was more than 9.22 µM; in [6], more than 46 µM. The figures for the activity change, negative = inhibition in assay [2] and in assay [3] were -6.08% and -9.08%, respectively. Further, in assay [4], the activity, negative = inhibition is -2.46%. In addition, the Potency entry in assay [7] and in assay [8] was “inactive” in each case. For the same compound, the result in assay [9] was inactive.
For the compound `COCCn1c(=O)c(-c2cc(F)cc(F)c2)nc2cnc(OCc3ccccc3)nc21`, the Potency in assay [1] is more than 11.4 µM; in assay [5], more than 9.22 µM; in [6], more than 46 µM. Also, the activity change, negative = inhibition in assay [2] is 8.07%; in [3] it was -6.33%. Moreover, the activity, negative = inhibition in assay [4] was -6.5%. Further, the Potency entry in [7] and in [8] was “inactive” each time. Further, the result in [9] was inactive.
Consider `COc1cccc(Cn2c(=O)c(-c3ccc(F)c(F)c3)nc3cncnc32)c1`, for which the Potency in assay [1] was more than 11.4 µM; in [5], more than 9.22 µM; in [6] it was more than 46 µM. In addition, the values for the activity change, negative = inhibition in assay [2] and in [3] were -5.97% and -0.724%, respectively. The activity, negative = inhibition in assay [4] is 2.07%. Moreover, the Potency result in assay [8] is “inactive”. In [9], the outcome was inactive.
For the compound `COCCn1c(=O)c(C)nc2cnc(OCc3ccccc3)nc21`, the figures for the Potency in [1], in assay [5] and in [6] were more than 11.4 µM, more than 9.22 µM and more than 46 µM, respectively. Moreover, the activity change, negative = inhibition is -16.6% in assay [2] and -3.44% in [3]. Moreover, the activity, negative = inhibition in assay [4] was -9.48%. The Potency entry in [7] and in assay [8] was “inactive” throughout. Besides, the outcome in assay [9] was inactive.
